Abeta rescue: A-beta toxicity reversal in yeast; AID 1347071; Potency, µM (doses to about 46.1 µM), hits mostly activators; yeast expressing A-beta42, growth rescue, OD600, 48 h; response scale: 0% DMSO, 100% iron-clioquinol control; actives 0.063% (n = 410,000); also: nearly all actives have a fitted effect of over 55% in size
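Growth rescue measured by 600 nm absorbance after 48 h yeast culture at 30 C with compound. Values normalized between DMSO and an equimolar ferric chloride plus clioquinol control.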
aSyn yeast inh: alpha-synuclein toxicity inhibition in yeast | Yeast expressing alpha-synuclein, growth rescue, BacTiter-Glo, 24 h | Potency, µM (series often up to 46.1 µM), hits mostly activators | actives 0.14% (n = 370,000) | AID 652106; also: nearly all actives have a fitted effect of over 65% in size
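Rescue of yeast growth: cells expressing toxic alpha-synuclein, induced in galactose at OD600 0.02, incubated with compound 24 h at 30 C. ATP luminescence quantified growth; inhibitors of toxicity appear as activators.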
TDP43 rescue: TDP-43 toxicity inhibition in yeast. TDP-43 expressing yeast growth rescue, BacTiter-Glo, 24 h. actives 1.8% (n = 410,000). Potency, µM (titrated, usually from 46.1 µM), most hits filed as activators; also: nearly all actives have a fitted effect of over 50% in size
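Readout is BacTiter-Glo luminescence of cell growth, so inhibitors register as activators. TDP-43-expressing yeast at OD600=0.02 in galactose medium, after raffinose pregrowth to mid-log, were incubated with compound for 24 hr at 30 deg C.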
FUS yeast rescue: suppressors of FUS proteinopathy in yeast; S. cerevisiae FUS-expressing, growth rescue, OD600, 24 h; Potency, µM (top dose mostly 76.6 µM), actives largely listed as activators; actives 0.24% (n = 390,000); AID 1347120; also: nearly all actives have a fitted effect of over 55% in size
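Yeast FUS proteinopathy model; galactose-induced FUS (2%), starting OD 0.005. Cpds in dilution series, 24hr, 30C, 99% humidity. Abs 600 nm growth. Pos ctrl CP55940 (top 92uM final); neg ctrl DMSO.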
Hits are given with their value; – = inactive; ? = inconclusive; · = no result given; [ ] = remark or other dose. In the library only some 2.1% were active in any assay of this set; here they are far more common. Calls follow the shape of the dose curve; as a rule, active = well fitted curve in the direction sought with a large enough effect; inconclusive = small, poorly fitted or top-dose-only effect, or another doubt; inactive = no such curve, though single readings can be large; an effect the other way counts as inactive or inconclusive.

SMILES | Abeta rescue | aSyn yeast inh | TDP43 rescue | FUS yeast rescue
CCCCc1ccc(CC(=O)NO)cc1 | · | 16µM | · | ·
CC1CCc2nc(NC(=O)Cc3cccs3)sc2C1 (stereo not given) | – | – | 28µM | –
CC1(C(=O)Nc2ccc(Cl)c(C(F)(F)F)c2)Cc2c(-c3ccccc3)ccnc2O1 (stereo not given) | – | – | – | –
O=C(COc1ccc(Cl)cc1)c1ccc(O)cc1O | – | – | – | –
COc1cccc([C@@H]2CC=C(C(=O)O)[C@H](c3ccc(Br)cc3)N2S(=O)(=O)c2ccc(C)cc2)c1 | – | – | 35.5µM | –
O=C(Cn1c(=O)cnc2ccccc21)Nc1cc(Cl)ccc1N1CCOCC1 | – | – | 13µM | –
O=C(OC12CCCN(C1)/C(=C/c1ccc(Cl)cc1)C2)c1ccc(Cl)cc1 (stereo not given) | · | · | · | –
CN(CC(=O)Nc1ccccc1Br)C(=O)c1cc2c(s1)CCCCC2 | – | – | 18µM | –
Cc1ccccc1Nc1nc(N)nc(CSc2ccc(F)cc2)n1 | – | – | 25µM | –
O=C(CSCc1ccc(Cl)cc1)Nc1ccc2c(c1)OCCO2 | – | – | 11µM | –
C=c1[nH]cc(C(C)c2c(C)n(C)c3ccccc23)/c1=C/C (stereo not given) | · | · | · | –
CCc1ccc2oc(-c3ccc(OC)cc3)cc(=Nc3cccc(C(=O)O)c3)c2c1 | – | – | – | –
CN1C(=O)c2cc(NC(=O)Nc3ccccc3)ccc2OC[C@H]2O[C@@H](CC(=O)NC3CCC3)CC[C@@H]21 | · | · | · | –
COc1cc(C(=O)NCCc2csc(-c3ccc(Cl)cc3)n2)cc(OC)c1OC | – | · | 22µM | –
COc1cc(/C=C/C(=O)c2ccc(C)cc2)ccc1OCC#N | – | – | 20µM | ·
Cc1noc(/C=C/c2nn(C)cc2Cl)c1[N+](=O)[O-] | – | – | 13µM | –
Cc1ccc(Cn2c(C)c3cnn(CC(=O)N4CCN(c5ccc(F)cc5)CC4)c(=O)c3c2C)cc1 | – | · | 15.8µM | ?
COc1cc(OC)c2c(c1)S(=O)(=O)C(c1ccccc1)=C2N | 16µM | – | – | –
CCOC(=O)Cc1nnc(-c2ccccc2)o1 | – | – | – | –
C=CCN1C(=O)[C@@H](CC(=O)N2CCN(C(=O)C3CC3)CC2)[C@]2(C(=O)OCC)CCCCC/C=C/12 | · | · | · | –
COc1ccc(CCNC(=O)c2nc(SCc3ccc(C)cc3)ncc2Cl)cc1OC | – | · | – | ?
Cc1c(C(=O)N2CCN(c3ccccc3)CC2)oc2c(F)cccc12 | – | – | 14.1µM | –
CCOC(=O)c1sc2ncnc(NCc3ccco3)c2c1C | ? | – | 20µM | –
COC(=O)[C@]12C[C@H](CC(=O)N3CCCC3)C(=O)N(Cc3ccc4c(c3)OCO4)C1=C[C@H](C(C)C)O[C@@H]2C1CC1 | · | · | · | –
O=C(c1cccs1)N1CCN(c2cc(Cl)ccc2Cl)CC1 | – | – | 22µM | –
SMILES | Abeta rescue | aSyn yeast inh | TDP43 rescue | FUS yeast rescue
CC(=O)Nc1ccc(-c2ccnc3c2CC(C)(C(=O)Nc2cccc(C(C)=O)c2)O3)cc1 (stereo not given) | – | – | – | –
C[n+]1ccc(/C=C/c2ccc([N+](C)(C)C)cc2)c2ccccc21 | · | – | · | ·
COc1ccc(N2C(=O)CC(N3CCC(O)(c4cccc(C(F)(F)F)c4)CC3)C2=O)cc1 (stereo not given) | – | – | 18µM | –
COc1ccc(C(C(=O)N(C)C2CCCC2)N(Cc2ccc(F)cc2)C(=O)c2cc(C)on2)cc1OC (stereo not given) | · | · | · | –
NC(=O)c1nsc(C(=O)N(c2ccccc2)C(C(=O)NC2CCCC2)c2ccc3ncccc3c2)c1N (stereo not given) | – | – | – | –
CCCSc1nnc(NC(=O)c2sc3nc(-c4cccs4)ccc3c2N)s1 | – | – | – | 13µM
O=S(=O)(Nc1cccc(-c2ccc(N3CCCCC3)nn2)c1)c1ccc(Cl)s1 | – | · | – | ?
Cc1ccc(C(=O)/C=C/C(=O)O)cc1 | – | 3.2µM | – | –
O=C(Nc1nccs1)c1ccc(CSc2ccccc2)o1 | – | – | 11µM | –
COCc1oc2ccc(NS(=O)(=O)c3ccc(C)cc3)cc2c1C(=O)OC | – | · | – | –
OC1C(Br)=Cc2ccccc21 (stereo not given) | · | – | · | ·
COc1cc(-n2c(C)nc3cc(C(=O)N4CCCC4)ccc32)cc(OC)c1OC | · | · | · | –
Cc1cccc(C)c1NC(=O)C(c1ccccc1)n1c(=O)c(-c2cc3ccccc3[nH]2)nc2ccccc21 (stereo not given) | ? | – | ? | –
Cc1ccc(C)c(N2CCN(C(=O)c3cc4sccc4n3C)CC2)c1 | – | – | – | ?
Clc1ccc(-c2nn3cnnc3s2)c(Cl)c1 | – | – | 18µM | –
CC(=O)c1ccc(NC(=O)c2nc(-c3ccccc3)n(-c3ccc(C)cc3)n2)cc1 | – | · | 17.8µM | ?
COC(=O)[C@]12C[C@H](CC(=O)NCc3cccc(C(F)(F)F)c3)C(=O)N(Cc3ccc4c(c3)OCO4)C1=C[C@H](C(C)C)O[C@@H]2C1CC1 | · | · | · | 8.9µM
COc1ccc(NC(=O)c2sc(-c3ccccc3)nc2C)c(OC)c1 | – | – | – | –
CC1(C(=O)NS(=O)(=O)c2ccc(Cl)cc2)CCN1C(=O)Cc1cccc2ccccc12 (stereo not given) | – | – | – | –
CCCCCOC(=O)c1c(N)n(CCOC)c2nc3ccccc3nc12 | – | – | 18µM | –
Cc1cc(Cl)ccc1C(=O)C1CCCN(C(=O)c2ccsc2)C1 (stereo not given) | – | – | 13µM | –
O=C(COC(=O)/C=C/c1ccc(C(F)(F)F)cc1)NCC1CCCO1 (stereo not given) | – | – | 25.1µM | –
Nc1ccccc1Sc1ccccc1[N+](=O)[O-] | – | – | 18µM | ·
C/C(=N/NC(=O)Cc1cccs1)c1cccc([N+](=O)[O-])c1 | · | · | · | –
Cc1cc(C)n(-c2nc(Nc3ccccc3C(F)(F)F)nc(-n3nc(C)cc3C)n2)n1 | – | ? | 20µM | ?
SMILES | Abeta rescue | aSyn yeast inh | TDP43 rescue | FUS yeast rescue
COc1ccc(NC(=O)CN(C)C(=O)c2cc3c(s2)CCC3)cc1 | – | – | – | –
O=C(NC1CCCCN(Cc2cccc(Cl)c2)C1=O)c1cccc(C(F)(F)F)c1 (stereo not given) | · | · | · | –
COC(=O)C1CN(Cc2ccc(F)cc2)CCS(=O)(=O)N1Cc1cn(Cc2ccc(Cl)cc2)nn1 (stereo not given) | · | · | · | –
CCn1c2ccccc2c2cc(/C(C)=N/O)ccc21 | – | ? | 35.5µM | ·
CNC(=O)[C@@H]1CC=C[C@@H]2CCN(c3ccccc3)C(=O)[C@@H]21 | · | · | · | –
COc1ccc(-c2nc(CSCC(=O)N3CCc4ccccc4C3)c(C)o2)cc1OC | – | – | ? | –
S=C(NCc1ccc2[nH]c3c(c2c1)CCCC3)Nc1ccccc1 | ? | ? | 18µM | –
COCCCN1C(=O)[C@H](CC(=O)NCc2ccc(C)o2)[C@]2(C(=O)OC)CCCCC=C12 | · | · | · | –
CCN(C(=S)Nc1ccc(C(C)=O)cc1)C1CCCCC1 | – | – | 22µM | –
Cc1ccc(S(=O)(=O)c2ccc([N+](=O)[O-])cn2)cc1 | – | – | ? | –
O=C(Cc1ccccc1F)Nc1ccc(SC(F)F)cc1 | – | – | –[0.397 µM] | –
Cc1cc(C)c2nc(N3CCCC(C(=O)NCc4cccc(Cl)c4)C3)sc2c1 (stereo not given) | – | · | – | –
O=C(CCl)Nc1cccc(-c2cnc3ccccc3n2)c1 | – | – | 13µM | –
CCC1CN(C(=O)N2CCC(C(=O)NCCc3cc(OC)ccc3OC)CC2)c2ccccc2O1 (stereo not given) | – | · | – | –

Screens from PubChem BioAssay.
